Experimental data: PubChem BioAssay (EPA / NIEHS)
Inconclusive results are not listed. Active and inactive are the calls of the source. Rule for the calls: active = hit-call score of the fitted dose curve at least 0.9, where 1 is the maximum; inconclusive = response in the unintended direction; inactive = score below 0.9.

Assays:
[1] = LTEA_HepaRG_LDH_cytotoxicity: Cytotoxicity Assessment in the Life Technologies and Expression Analysis (LTEA) Assay (AID 2283563);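 for AC50: LDH activity released into spent culture medium as a marker of cell death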
Outline: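 Differentiated human HepaRG cells, plated 48 h beforehand, were switched to serum-free induction medium and exposed for 48 h to eight half-log concentrations (top 100 uM) in 0.5% DMSO. LDH was measured in spent medium; activity was fitted relative to DMSO vehicle.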

[2] = TOX21_p53_BLA_p2_viability: Viability Assessment in the Tox21 HCT-116 p53 Agonism Beta-lactamase Assay, Phase 2 (AID 2283591);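 note: compound exposure lasted 16 h at 37 °C; actives lower the ATP signal meaning cytotoxicity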
Outline: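 Cytotoxicity readout: CellTiter-Glo ATP luminescence, 30 min at room temperature, after the beta-lactamase read. Cells were HCT116 exposed 16 h at 37C to compounds pin-transferred at 217-fold dilution from DMSO stocks.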

[3] = molecular target: Cellular tumor antigen p53 (Homo sapiens) (UniProt P04637); test: TOX21_p53_BLA_p2_ratio: Tox21 HCT-116 p53 Agonism Beta-lactamase Assay, Ratio, Phase 2 (AID 2283592)
Sequence of Cellular tumor antigen p53 (Homo sapiens) (P04637 whole entry, looked up): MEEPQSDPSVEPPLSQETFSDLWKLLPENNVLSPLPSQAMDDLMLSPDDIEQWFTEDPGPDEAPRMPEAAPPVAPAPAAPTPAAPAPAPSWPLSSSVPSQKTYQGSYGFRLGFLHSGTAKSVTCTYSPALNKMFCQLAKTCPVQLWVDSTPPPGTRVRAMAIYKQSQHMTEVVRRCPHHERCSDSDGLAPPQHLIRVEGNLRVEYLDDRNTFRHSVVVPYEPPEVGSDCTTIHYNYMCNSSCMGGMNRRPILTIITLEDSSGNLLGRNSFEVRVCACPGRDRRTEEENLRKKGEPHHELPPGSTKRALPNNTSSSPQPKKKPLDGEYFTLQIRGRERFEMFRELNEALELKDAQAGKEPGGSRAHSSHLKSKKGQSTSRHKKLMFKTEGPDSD
Outline: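 Ratio endpoint: beta-lactamase cleavage of CCF4-AM, blue (460 nm) over green (530 nm). HCT116 reporter line; 16 h treatment, 37C; substrate 2 h RT.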

[4] = TOX21_p53_BLA_p3_viability: Viability Assessment in the Tox21 HCT-116 p53 Agonism Beta-lactamase Assay, Phase 3 (AID 2283593);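 note: cells exposed to compound for 16 h before reading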
Outline: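 Cellular ATP was quantified by CellTiter-Glo luminescence, read after 30 min at room temperature. Beforehand, HCT116 cells (4000/well) received compound 5 h post-seeding, 217-fold diluted from DMSO, then incubated 16 h at 37C.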

[5] = molecular target: Cellular tumor antigen p53 (Homo sapiens) (UniProt P04637); test: TOX21_p53_BLA_p3_ratio: Tox21 HCT-116 p53 Agonism Beta-lactamase Assay, Ratio, Phase 3 (AID 2283596)
Outline: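 Cells were seeded at 4000/well, rested 5 h at 37C, then dosed with DMSO compound solutions (217-fold dilution) for 16 h. CCF4-AM substrate was loaded for 2 h at room temperature, and the 460/530 nm emission ratio was fitted for gain of signal versus DMSO.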

[6] = molecular target: Cellular tumor antigen p53 (Homo sapiens) (UniProt P04637); test: TOX21_p53_BLA_p5_ratio: Tox21 HCT-116 p53 Agonism Beta-lactamase Assay, Ratio, Phase 5 (AID 2283599)
Outline: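 Beta-lactamase reporter ratio (blue 460 nm over green 530 nm, 405 nm excitation) after 2 h CCF4-AM loading, in HCT-116 cells exposed 16 h at 37 C to compounds pinned at 217-fold dilution. Increases relative to DMSO baseline scored.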

[7] = TOX21_p53_BLA_p5_viability: Viability Assessment in the Tox21 HCT-116 p53 Agonism Beta-lactamase Assay, Phase 5 (AID 2283600)
Outline: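 Luciferase-coupled ATP quantitation of cells treated for 16 h (37C, 5% CO2) with test chemicals delivered in DMSO via a 217-fold dilution; 4000 cells/well; reagent incubated 30 min at room temperature before luminescence reading.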

[8] = Tanguay_ZF_120hpf_MORT_legacy: (Legacy) Oregon State University Tanguay Lab 120 Hour Post-fertilization zebrafish Assay for Mortality (AID 2283633);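 for AC50: fitted as increase in binary mortality versus DMSO negative control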
Outline: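 Dechorionated Tropical 5D wild-type zebrafish embryos, one per well from 6 hpf, were statically exposed at 28C in the dark until 120 hpf (0.64% DMSO final). Mortality was scored as present/absent by brightfield microscopy, fitted positively versus DMSO.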

[9] = Tanguay_ZF_120hpf_YSE_legacy: (Legacy) Oregon State University Tanguay Lab 120 Hour Post-fertilization zebrafish Assay for Yolk Sac Edema (AID 2283634);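 for AC50: actives raise the incidence of yolk sac edema above the DMSO baseline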
Outline: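 Tropical 5D wild-type embryos, dechorionated with pronase at 4 hpf, were exposed singly from 6 hpf to 120 hpf under static, sealed, dark conditions at 28C with 0.64% DMSO final. Yolk sac edema was scored present/absent by brightfield microscopy.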

[10] = Tanguay_ZF_120hpf_EYE_legacy: (Legacy) Oregon State University Tanguay Lab 120 Hour Post-fertilization zebrafish Assay for Eye Malformation (AID 2283636);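 note: binary presence or absence of eye malformation scored by brightfield in 120 hpf larvae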
Outline: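 Binary brightfield scoring of eye defects at 120 hpf after static exposure from 6 hpf of single pronase-dechorionated wild-type embryos (28C, 0.64% DMSO). Non-mortality endpoints omitted where embryos died; fit vs DMSO.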

[11] = Tanguay_ZF_120hpf_SNOU_legacy: (Legacy) Oregon State University Tanguay Lab 120 Hour Post-fertilization zebrafish Assay for Snout Malformation (AID 2283637)
Outline: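 Binary snout-malformation call at 120 hpf in wild-type 5D embryos, chorion removed by pronase, under static exposure from 6 hpf at 28C (0.64% DMSO). Embryos dying by 24 or 120 hpf excluded.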

[12] = Tanguay_ZF_120hpf_JAW_legacy: (Legacy) Oregon State University Tanguay Lab 120 Hour Post-fertilization zebrafish Assay for Jaw Malformation (AID 2283638);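 for AC50: active means more embryos with jaw malformation than DMSO controls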
Outline: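 Tropical 5D wild-type embryos, dechorionated with pronase at 4 hpf, were placed singly per well at 6 hpf and statically exposed at 28C until 120 hpf (0.64% DMSO final). Jaw malformation scored as present/absent by brightfield microscopy at 120 hpf, analyzed relative to DMSO.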

[13] = Tanguay_ZF_120hpf_OTIC_legacy: (Legacy) Oregon State University Tanguay Lab 120 Hour Post-fertilization zebrafish Assay for Otic Vesicle Malformation (AID 2283639)
Outline: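 Brightfield scoring at 120 hpf, binary present/absent; DMSO negative control, 5uM trimethyltin chloride positive control. Static exposure at 28C, final DMSO 0.64% (vol/vol). Dead embryos not scored for malformation.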

[14] = Tanguay_ZF_120hpf_PE_legacy: (Legacy) Oregon State University Tanguay Lab 120 Hour Post-fertilization zebrafish Assay for Pericardial Edema (AID 2283640);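 for AC50: potency for increased incidence of pericardial edema versus DMSO baseline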
Outline: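 Tropical 5D wild-type zebrafish embryos were exposed statically to 120 hpf at 28C, sealed and foil-covered, in 0.64% DMSO final. Pericardial edema was scored present/absent by brightfield microscopy; dead embryos were not scored.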

[15] = Tanguay_ZF_120hpf_SOMI_legacy: (Legacy) Oregon State University Tanguay Lab 120 Hour Post-fertilization zebrafish Assay for Somite Malformation (AID 2283647)
Outline: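 Tropical 5D wild-type zebrafish embryos, dechorionated with pronase at 4 hpf, were placed singly at 6 hpf and statically exposed until 120 hpf at 28C in 0.64% DMSO. Somite malformation was scored present/absent by brightfield microscopy versus DMSO.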

[16] = ATG_XTT_Cytotoxicity: Cytotoxicity Assessment in the Attagene TRANS-FACTORIAL HepG2 Assay (AID 2283584)
Outline: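 HepG2 human liver cells, transiently transfected with multiple GAL4-UAS reporter units, were dosed and read at 24 h by XTT as cell number. Loss of signal was fitted relative to DMSO negative control baseline.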

[17] = TOX21_p53_BLA_p4_viability: Viability Assessment in the Tox21 HCT-116 p53 Agonism Beta-lactamase Assay, Phase 4 (AID 2283597);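 note: hits lower the luminescence signal meaning cytotoxicity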
Outline: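 Cytotoxicity was inferred from loss of CellTiter-Glo luminescence. HCT116 cells had been dosed with compounds after 5 h plating, incubated 16 h at 37C and 5% CO2, and exposed to the CCF4-AM substrate for 2 h.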

[18] = molecular target: Cellular tumor antigen p53 (Homo sapiens) (UniProt P04637); test: TOX21_p53_BLA_p4_ratio: Tox21 HCT-116 p53 Agonism Beta-lactamase Assay, Ratio, Phase 4 (AID 2283601)
Outline: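 Signal is the blue/green (460nm/530nm) ratio of cleaved versus uncleaved CCF4-AM substrate, read after 2 h substrate loading. Cells were HCT116 carrying the p53-responsive beta-lactamase reporter, dosed 16 h at 37C, 5% CO2; CellTiter-Glo measured in parallel.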

[19] = Tanguay_ZF_120hpf_AXIS_legacy: (Legacy) Oregon State University Tanguay Lab 120 Hour Post-fertilization zebrafish Assay for Body Axis Malformation (AID 2283635);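 for AC50: potency for an increased fraction of larvae scored with body axis malformation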
Outline: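 Tropical 5D wild-type zebrafish embryos, dechorionated with pronase at 4 hpf, were placed singly in wells at 6 hpf and exposed statically to test chemical (0.64% DMSO final) at 28C until 120 hpf, then scored by brightfield for body axis defects.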

[20] = Tanguay_ZF_120hpf_BRAI_legacy: (Legacy) Oregon State University Tanguay Lab 120 Hour Post-fertilization zebrafish Assay for Brain Malformation (AID 2283641)
Outline: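 Tropical 5D wild-type zebrafish embryos were exposed statically in sealed, foil-covered plates at 28C until 120 hpf, with 0.64% (vol/vol) final DMSO. Brain malformation was scored present/absent by brightfield microscopy, relative to DMSO baseline.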

Measured: AC50

Nc1c(Cl)c(F)nc(OCC(=O)O)c1Cl
not listed: [16] | [17] | [18] | [19] | [20]
inactive: all other assays above

CC1(C)C(C=C(Cl)Cl)C1C(=O)OC(C#N)c1cccc(Oc2ccccc2)c1 (centres undefined)
active: [9] 1.7 µM | [19] 1.23 µM | [10] 1.82 µM | [11] 1.53 µM | [12] 1.66 µM | [14] 1.66 µM | [15] 1.86 µM
inactive: all other assays above

CCOP(=O)(OCC)Oc1nc(Cl)c(Cl)cc1Cl
active: [6] 38.3 µM | [18] 61.7 µM | [8] 0.887 µM
not listed: [16]
inactive: all other assays above

N#Cc1c[nH]cc1-c1cccc2c1OC(F)(F)O2
active: [3] 7.61 µM | [5] 8.51 µM | [6] 5.39 µM | [18] 6.17 µM | [8] 25.9 µM
not listed: [13]
inactive: all other assays above

O=c1n(Cl)c(=O)n(Cl)c(=O)n1Cl
not listed: [5] | [10] | [11] | [15] | [16] | [17]
inactive: all other assays above

CC(C)Oc1cccc(NC(=O)c2ccccc2C(F)(F)F)c1
active: [9] 48.7 µM | [10] 15.5 µM | [11] 50.4 µM | [12] 40.4 µM | [14] 48.1 µM | [20] 38.3 µM
not listed: [16]
inactive: all other assays above

CC(C)N1C(=O)N(c2ccccc2)CSC1=NC(C)(C)C
active: [1] 84.1 µM | [2] 84.6 µM | [17] 71.3 µM | [7] 69 µM | [18] 87.2 µM
not listed: [16] | [20]
inactive: all other assays above
